PubChem BioAssay AID1159580 (chemical genetic matrix, 2015)
In all, about 5,500 compounds went through this assay and about 2,000 (36%) were called active. Another 18% or so got no clear call; they are omitted. Rule as the data show it: active = normalized growth mostly below about 0.91 (no sharp cut-off); inconclusive = no clear call, values can overlap the other calls; inactive = mostly above about 0.92. This is one part of the list.

Experiment: chemical genetic growth profiling, strain panel (AID 1159580);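 also: tested at 20 µM; growth read once vehicle control cultures reached saturation at 30 °C; 1 = growth at the plate median or of vehicle wells; lower values mean less growth of the strain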
Conditions: S. cerevisiae deletion strains, growth OD
[1] = locus YDL101C, strain DUN1, stronger effect = lower value
[2] = locus YHR030C, strain SLT2, stronger effect = lower value

Measured: normalized growth

O=C(C=C(O)c1ccc(Br)cc1)C(=O)Nc1ccccc1
active: locus YAR019C, strain CDC15, stronger effect = lower value 0.489 | locus YBL105C, strain PKC1, stronger effect = lower value 0.637 | locus YBR135W, strain CKS1, stronger effect = lower value 0.686 | locus YBR136W, strain MEC1, stronger effect = lower value 0.851 | locus YBR160W, strain CDC28, stronger effect = lower value 0.893 | locus YDL017W, strain CDC7, stronger effect = lower value 0.683 | locus YDL028C, strain MPS1, stronger effect = lower value 0.834 | [1] 0.379 | locus YDL108W, strain KIN28, stronger effect = lower value 0.874 | locus YDL132W, strain cdc53, stronger effect = lower value 0.76 | locus YDL214C, strain PRR2, stronger effect = lower value 0.145 | locus YDR052C, strain DBF4, stronger effect = lower value 0.849 | locus YDR054C, strain cdc34, stronger effect = lower value 0.581 | locus YDR226W, strain ADK1, stronger effect = lower value 0.869 | locus YDR477W, strain SNF1, stronger effect = lower value 0.105 | locus YER123W, strain YCK3, stronger effect = lower value 0.124 | locus YER133W, strain GLC7, stronger effect = lower value 0.229 | locus YFL009W, strain cdc4, stronger effect = lower value 0.7 | locus YFL029C, strain CAK1, stronger effect = lower value 0.439 | locus YFR003C, strain YPI1, stronger effect = lower value 0.718 | locus YFR019W, strain FAB1, stronger effect = lower value 0.128 | locus YFR028C, strain CDC14, stronger effect = lower value 0.448 | locus YGR040W, strain KSS1, stronger effect = lower value 0.109 | locus YGR052W, strain FMP48, stronger effect = lower value 0.132 | locus YGR092W, strain DBF2, stronger effect = lower value 0.104 | [2] 0.148 | locus YHR079C, strain IRE1, stronger effect = lower value 0.159 | locus YHR082C, strain KSP1, stronger effect = lower value 0.136 | locus YHR205W, strain SCH9, stronger effect = lower value 0.0311 | locus YIL147C, strain SLN1, stronger effect = lower value 0.848 | locus YJL095W, strain BCK1, stronger effect = lower value 0.136 | locus YJL128C, strain PBS2, stronger effect = lower value 0.483 | locus YJL157C, strain FAR1, stronger effect = lower value 0.113 | locus YJR016C, strain ILV3, stronger effect = lower value 0.156 | locus YJR066W, strain TOR1 (second series), stronger effect = lower value 0.115 | locus YJR066W, strain TOR1, stronger effect = lower value 0.122 | locus YKL048C, strain ELM1, stronger effect = lower value 0.136 | locus YKL067W, strain YNK1, stronger effect = lower value 0.127 | locus YKL101W, strain HSL1, stronger effect = lower value 0.103 | locus YKL193C, strain SDS22, stronger effect = lower value 0.761 | locus YKL203C, strain TOR2, stronger effect = lower value 0.142 | locus YLR113W, strain HOG1, stronger effect = lower value 0.145 | locus YLR133W, strain CKI1, stronger effect = lower value 0.127 | locus YLR403W, strain SFP1, stronger effect = lower value 0.00467 | locus YML070W, strain DAK1, stronger effect = lower value 0.129 | locus YMR001C, strain CDC5, stronger effect = lower value 0.449 | locus YMR205C, strain PFK2 (second series), stronger effect = lower value 0.118 | locus YMR277W, strain FCP1, stronger effect = lower value 0.728 | locus YNL006W, strain LST8, stronger effect = lower value 0.158 | locus YNL020C, strain ARK1, stronger effect = lower value 0.109 | locus YNL161W, strain CBK1, stronger effect = lower value 0.77 | locus YNL183C, strain NPR1, stronger effect = lower value 0.131 | locus YNL207W, strain RIO2, stronger effect = lower value 0.824 | locus YNL222W, strain SSU72, stronger effect = lower value 0.786 | locus YNL307C, strain MCK1 (second series), stronger effect = lower value 0.114 | locus YOL078W, strain AVO1, stronger effect = lower value 0.76 | locus YOL136C, strain PFK27, stronger effect = lower value 0.109 | locus YOR061W, strain CKA2, stronger effect = lower value 0.0904 | locus YOR119C, strain RIO1, stronger effect = lower value 0.134 | locus YOR231W, strain MKK1, stronger effect = lower value 0.14 | locus YOR329C, strain SCD5, stronger effect = lower value 0.79 | locus YPL031C, strain PHO85, stronger effect = lower value 0.105 | locus YPL153C, strain RAD53, stronger effect = lower value 0.103 | locus YPL204W, strain HRR25, stronger effect = lower value 0.114 | locus YPL209C, strain IPL1, stronger effect = lower value 0.646 | locus YPL256C, strain CLN2, stronger effect = lower value 0.17 | locus YPR025C, strain CCL1, stronger effect = lower value 0.871 | locus YPR106W, strain ISR1, stronger effect = lower value 0.513 | locus YPR111W, strain DBF20, stronger effect = lower value 0.724 | strain NNK1, stronger effect = lower value 0.106 | strain TSCII, stronger effect = lower value 0.39

O=C(Nc1ccccc1C(=O)Nc1ccc(Br)cc1)c1ccccc1
inactive: locus YAL013W, strain DEP1, stronger effect = lower value 1.01 | locus YBR229C, strain ROT2, stronger effect = lower value 1.02 | [1] 1.05 | locus YDR150W, strain NUM1, stronger effect = lower value 1 | locus YEL061C, strain CIN8, stronger effect = lower value 0.998 | locus YGR078C, strain PAC10, stronger effect = lower value 1.02 | locus YGR229C, strain SMI1, stronger effect = lower value 1.03 | [2] 1.03 | locus YHR087W, strain rtc3, stronger effect = lower value 1.03 | locus YJL187C, strain SWE1, stronger effect = lower value 1.01 | locus YJR043C, strain POL32, stronger effect = lower value 1.03 | locus YJR075W, strain HOC1, stronger effect = lower value 0.997 | locus YKL190W, strain CNB1, stronger effect = lower value 1.03 | locus YLR039C, strain RIC1, stronger effect = lower value 1.02 | locus YLR058C, strain SHM2 (second series), stronger effect = lower value 1.02 | locus YLR085C, strain ARP6, stronger effect = lower value 1 | locus YLR262C, strain YPT6, stronger effect = lower value 1.03 | locus YML094W, strain GIM5, stronger effect = lower value 1.01 | locus YMR219W, strain ESC1, stronger effect = lower value 1.01 | locus YMR263W, strain SAP30, stronger effect = lower value 1.03 | locus YNL153C, strain GIM3, stronger effect = lower value 1.03 | locus YNL298W, strain CLA4 (second series), stronger effect = lower value 1.06 | locus YNL322C, strain KRE1, stronger effect = lower value 1.02 | locus YNR030W, strain Alg12, stronger effect = lower value 1.02 | locus YPL055C, strain LGE1, stronger effect = lower value 1.08 | locus YPL241C, strain CIN2, stronger effect = lower value 1.01 | locus YPR135W, strain CTF4, stronger effect = lower value 1.17
